Assay outcomes deposited in PubChem BioAssay by several laboratories.
Glyco luc inh: N-linked glycosylation inhibition; AID 588692; D54 ERlucT glycosylation luciferase reporter, 24 h; percent of 100 nM tunicamycin response; 360,000 compounds, 0.23% hits; reporter increase, % at 12.5 µM;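 active = mean luciferase reporter signal, scaled so untreated is 0 and the glycosylation-blocking control 100, at or above a set limit in every replicate; inconclusive = mean reaches the limit but not every replicate does; inactive = mean below the limit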;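 also: luciferase carries N-glycosylation sites so blocking glycosylation raises the light; 0% = median of neutral control wells and 100% = median of 100 nM tunicamycin wells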
Myeloid diff MLP: myeloid differentiation induction; 360,000 compounds, 1% hits; calls only at 10 µM; ER-HoxA9 myeloid progenitors, lysozyme-GFP differentiation, flow cytometry;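 active = normalized GFP-positive differentiation at or above the plate's own cutoff, the solvent-only control mean plus 3 SD; inconclusive = no clear call, values can overlap the other calls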;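 also: cells exposed to compound for four days before flow analysis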
ABCB6 inh MLPCN: human ABCB6 transporter inhibition; Q9NP58; K562-ABCB6 porphyrin accumulation, flow cytometry, 1 h; hits give low values; fluorescence ratio to DMSO, % at 10 µM; 360,000 compounds, 0.19% hits; AID 602162;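 active = fluorescence ratio to DMSO below 75%, the collection mean minus 3 SD; inconclusive = too few cells collected in the well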;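 also: signal is porphyrin accumulated inside mitochondria; 100% equals median channel fluorescence of DMSO control wells; lower ratio means ABCB6 inhibition with less porphyrin fluorescence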
RAD54 inh: inhibitors of human RAD54 branch migration. Q92698. 360,000 compounds, 0.14% hits. RAD54 Holliday junction branch migration, FAM/BHQ fluorescence. inhibition, % at 10.4 µM;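 active = mean normalized replicate activity at least 40 and at least half of replicates scoring 40 or more; inconclusive = only one of the two criteria met; inactive = mean below 40 and under half of replicates reaching 40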;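 also: 0% = median of neutral control wells and 100% = median of positive control wells; inhibitors cause a drop in the FAM fluorescence signal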
Target sequence (Q92698 whole entry, looked up): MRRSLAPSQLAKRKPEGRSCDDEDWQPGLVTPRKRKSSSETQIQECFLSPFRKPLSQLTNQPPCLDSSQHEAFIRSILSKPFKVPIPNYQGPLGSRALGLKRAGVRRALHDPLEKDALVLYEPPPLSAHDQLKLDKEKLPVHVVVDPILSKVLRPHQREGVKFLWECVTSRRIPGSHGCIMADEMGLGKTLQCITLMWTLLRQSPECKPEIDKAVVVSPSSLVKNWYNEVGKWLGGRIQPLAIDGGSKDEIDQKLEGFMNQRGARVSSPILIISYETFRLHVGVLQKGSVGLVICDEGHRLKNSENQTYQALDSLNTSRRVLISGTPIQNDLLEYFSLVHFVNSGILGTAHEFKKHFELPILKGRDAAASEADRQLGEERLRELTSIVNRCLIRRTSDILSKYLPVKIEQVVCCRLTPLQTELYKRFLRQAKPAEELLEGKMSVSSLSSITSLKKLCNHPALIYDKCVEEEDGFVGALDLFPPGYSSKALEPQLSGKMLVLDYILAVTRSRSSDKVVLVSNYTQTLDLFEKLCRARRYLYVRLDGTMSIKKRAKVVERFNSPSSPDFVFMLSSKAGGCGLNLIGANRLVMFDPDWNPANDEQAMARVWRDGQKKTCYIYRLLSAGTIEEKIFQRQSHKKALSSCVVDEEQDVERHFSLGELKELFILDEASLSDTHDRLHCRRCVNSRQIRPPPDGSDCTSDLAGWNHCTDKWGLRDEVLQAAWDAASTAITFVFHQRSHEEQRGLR
Vif imaging: inhibitors of HIV Vif. inhibition, % at 7.49 µM. HEK293T cells, Vif self-association by quenched fluorescence, imaging, 24 h. 340,000 compounds, 0.35% hits; in the data active = inhibition above about 50%, passing the limit was not always enough; inconclusive = no clear call, values can overlap the other calls; inactive = below about 31%
Myeloid diff: compounds promoting myeloid differentiation. shares compounds with Myeloid diff MLP. ER-HoxA9 myeloid progenitors, GFP/Mac1 double-positive flow. calls only. 2,300 compounds, 2% hits. AID 651706;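 active = share of green or green-and-red cells above 9 and 9% in run 1 or 4 and 3% in run 2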
GFP autofluor: compound fluorescence in myeloid differentiation counter-screen; shares compounds with Myeloid diff MLP; ER-HoxA9 myeloid progenitors, no estrogen, GFP autofluorescence flow cytometry; vehicle wells 0%, positive control 100%; 2,300 compounds, 7.4% hits; fluorescence response, % (no concentration beside the values);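 active = over 5% cells positive for green fluorescent reporter, or over 2% positive for both it and APC stain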;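 also: range taken on the double positive population between DMSO and positive control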
An asterisk follows results filed as active; i = inactive; ? = inconclusive; / = no result given; + = active, no number. Hits are enriched below; roughly 1.6% of the tested compounds scored in any of these assays.

SMILES	Glyco luc inh	Myeloid diff MLP	ABCB6 inh MLPCN	RAD54 inh	Vif imaging	Myeloid diff	GFP autofluor
O=C(CCCN1C(=O)C(=Cc2ccc3c(c2)OCO3)SC1=S)Nc1ccc(C(=O)O)c(O)c1	2	i	103	8	/	i	0
Clc1ccc2c(N/N=C/c3ccc(Br)cc3)ccnc2c1	-6	?	102	-8	-7	/	/
O=[N+]([O-])c1ccc(/C=[N+](\[O-])[C@@H]2CCCC[C@@H]2/[N+]([O-])=C/c2ccc([N+](=O)[O-])o2)o1	-1	+	99	1	-14	i	0
Cc1ccc2ccc(S(=O)(=O)NCc3ccco3)cc2c1	2	i	100	-10	8	/	/
COc1ccc([C@H]2C[C@@H](O)[C@H](n3cc(-c4ccc(F)cc4)nn3)CN2CC2CCCCC2)cc1	-5	i	104	3	-16	i	0
COc1ccc(-c2cc(NC=O)c3ncc(-c4cccc(C(F)(F)F)c4)n3c2)c(OC)c1	17	+	112	-4	14	i	0
CCCCn1c(NC(=O)c2ccc(Br)o2)c(S(=O)(=O)c2ccccc2)c2nc3ccccc3nc21	0	i	106	1	-6	/	/
C[C@@H]1COC(=O)[C@H](Cc2ccc(F)cc2)CC/C=C/C[C@@H](CC(=O)N[C@@H](CO)Cc2ccccc2)C(=O)N1	2	i	94	-3	-9	/	/
N#Cc1cc(C#N)c(SCC(=O)N2CC(=O)Nc3ccccc32)nc1N	3	i	103	6	1	i	1
N#C/C(=C/c1ccc(-c2ccc([N+](=O)[O-])cc2)o1)C(=O)Nc1nc(-c2cccs2)cs1	-1	i	183	/	19	/	/
Oc1ccccc1N=Cc1sc2ccccc2c1Cl	7	+	101	/	0	i	0
O=C1CCC/C(=N/NC(=O)c2sc3ccccc3c2Cl)C1	1	i	195	/	0	i	0
Cc1c(OCC(=O)NCc2ccccn2)ccc2c(-c3ccccc3)cc(=O)oc12	-1	+	99	12	-1	i	0
N#CC1C(=O)NC(=O)CC12CCCCC2 (stereo unspecified)	1	i	100	-13	46	i	0
COC(=O)c1cc(NC(=O)CN2CCc3cc4c(cc3C2)OCCCO4)cc(C(=O)OC)c1	3	i	101	-4	-2	i	0
COc1ccc(/C=N/Nc2c(Cl)cc(Cl)cc2Cl)cc1CN1CCOCC1	-2	i	90	0	-3	i	1
O=C1CC(C(=O)N2CCCc3ccccc32)CN1c1ccc(Cl)cc1 (stereo unspecified)	-1	i	92	-1	6	i	0
COc1ccc(-c2cccc(-c3cc(=O)oc4cc(OC)cc(OC)c34)c2)cc1	4	?	100	8	3	/	/
CN1c2ccc(C#Cc3cccnc3)cc2[C@H]2[C@H](CCN2S(=O)(=O)c2ccc(F)cc2)[C@H]1CO	/	/	/	-9	/	/	/
C[C@@H]1CN([C@H](C)CO)C(=O)c2cc(-c3cncnc3)cnc2O[C@@H]1CN(C)C(=O)c1cccc(F)c1	/	/	/	9	/	/	/
Fc1ccccc1N1CCN(C2CCCN(Cc3ccccc3C(F)(F)F)C2)CC1 (stereo unspecified)	-1	+	99	7	-5	i	0
CCCCN1C[C@H](Cc2ccccc2)[C@@H](CC(=O)Nc2ccccc2)C1=O	-3	i	95	1	8	i	0
O=C(Cc1ccncc1)NCC[C@@H]1CC[C@H](NC(=O)C2CCCCC2)[C@H](CO)O1	/	/	/	-9	/	/	/
COc1ccc(C(=O)Nc2cc(OC)ccc2OC)cc1	-2	i	93	-6	0	/	/
CO[C@H](CN(C)C(=O)c1ccccc1F)[C@H](C)CN([C@H](C)CO)S(=O)(=O)c1ccc(C)cc1	/	/	/	-2	/	/	/
SMILES	Glyco luc inh	Myeloid diff MLP	ABCB6 inh MLPCN	RAD54 inh	Vif imaging	Myeloid diff	GFP autofluor
Cc1ccc2c(cnn2C(=O)CCC(=O)N2CCCCC2)c1	2	i	101	16	8	/	/
NNC(=O)c1ccc(COc2ccc(Br)cc2)o1	-2	i	94	-13	-5	i	0
C[C@H]1CN([C@@H](C)CO)C(=O)c2cc(NC(=O)NC3CCCCC3)ccc2O[C@H]1CN(C)C(=O)Nc1ccc(C(F)(F)F)cc1	-1	i	103	4	0	i	0
O=C(CCN1C(=O)C2C3CCC(C3)C2C1=O)OCC(=O)c1ccccc1 (stereo unspecified)	-3	i	91	-3	-2	/	/
CCCCn1nc(NC(=O)COC)c2cc3cc(OC)ccc3nc21	5	i	104	-4	-9	i	0
C=CCNC(=O)COc1ccc(N(C)S(=O)(=O)c2ccc(NC(C)=O)cc2)cc1	0	i	100	-1	6	i	0
COCC#Cc1cnc2c(c1)C(=O)N([C@H](C)CO)C[C@@H](C)[C@H](CN(C)C(=O)c1cccnc1)O2	/	/	/	1	/	/	/
O=C(CCC1CCCCC1)Nc1ccccc1O	-2	i	100	-2	-6	/	/
CCOC(=O)Cc1cnc(NC(=O)NC(C(=O)OCC)(c2ccccc2)C(F)(F)F)s1 (stereo unspecified)	0	i	100	7	-2	i	2
CCCCCCSc1cccc(-c2nc3cc(C)ccn3c2NC2CCCCC2)c1	-5	i	94	-18	-2	/	/
COC(=O)c1ccc(OC)c(OC2CCCC2)c1	1	i	97	/	-7	i	0
O=C(N/N=C/c1cccnc1)c1cccc(NC(=O)c2ccccc2Cl)c1	0	+	90	3	7	i	0
C[C@@H]1CN([C@@H](C)CO)C(=O)c2cc(NC(=O)c3ccncc3)ccc2O[C@@H](C)CCCCO[C@@H]1CN(C)C(=O)C1CCCCC1	/	/	/	-5	/	/	/
O=C(Nc1ccc(Cl)cn1)c1ccccc1F	-8	i	110	2	11	/	/
C[C@H]1CN([C@@H](C)CO)C(=O)c2cc(C#CC(C)(C)O)cnc2O[C@@H]1CN(C)C(=O)CN(C)C	/	/	/	6	/	/	/
O=C(NN=Cc1ccc(O)cc1)C(=O)NN=Cc1ccc(O)cc1	0	i	100	-5	-7	/	/
c1ccc(Cn2ncc3c(NCc4ccco4)ncnc32)cc1	-1	i	99	6	-3	i	0
Cc1ccc(S(=O)(=O)NC2CC2)cc1	2	i	110	2	-2	/	/
